# From paper PMC8384837, “Expanding the binding specificity for RNA recognition by a PUF domain”
# Target: PUM1 PUF domain R4-TPA (Homo sapiens, UniProt Q14671 828-1176, N971T;H972P;Q975A)
# Assay: yeast three-hybrid, YBZ-1, SC-Leu-His + 0.5 mM 3-AT, 4 days
# Settings: tags: N-Gal4 AD-HA kept; label: inside an RPR1-promoter hybrid RNA with tandem MS2 sites; ssRNA
# In short: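 Pumilio-1 PUF domain libraries, randomized (NNK) at the three base-contacting residues of each repeat, were co-expressed with matching RNA elements from a centromeric plasmid in strain YBZ-1 (LexA–MS2 coat fusion, HIS3 reporter). Transformants were plated on SC-Leu (input) and SC-Leu-His + 0.5 mM 3-AT (selection) for four days, and repeat regions were PCR-amplified and Illumina-sequenced. The interaction score is the log2 change in variant frequency from input to selection, with pseudocount 1 where absent.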
# Chain of PUM1 PUF domain R4-TPA (Q14671 828-1176 N971T/H972P/Q975A): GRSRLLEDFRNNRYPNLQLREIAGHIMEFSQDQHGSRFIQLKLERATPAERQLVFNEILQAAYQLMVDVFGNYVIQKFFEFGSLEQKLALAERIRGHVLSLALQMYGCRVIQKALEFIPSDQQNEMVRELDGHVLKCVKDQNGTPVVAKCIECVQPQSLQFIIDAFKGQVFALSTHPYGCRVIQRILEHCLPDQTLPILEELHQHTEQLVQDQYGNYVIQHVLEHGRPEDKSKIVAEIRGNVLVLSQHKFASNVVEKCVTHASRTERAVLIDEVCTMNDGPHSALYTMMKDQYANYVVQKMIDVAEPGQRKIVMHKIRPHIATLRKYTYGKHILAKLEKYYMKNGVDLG
row,Sequence,binding signal
1,GGCUAGAACUAGUGGAUCCCCCGGCGCCCGGCGGCUCGAGCCCGGGUAAGUGUAAAUAGUCUGCAUGCCGCCGGGCGCCAUGCCUGCAGGUCGACUCUAGAAAACAUG,3.35 log2 enrichment (interaction score)
2,GGCUAGAACUAGUGGAUCCCCCGGCGCCCGGCGGCUCGAGCCCGGGUAAGUGUACAUAGUCUGCAUGCCGCCGGGCGCCAUGCCUGCAGGUCGACUCUAGAAAACAUG,3.56 log2 enrichment (interaction score)
3,GGCUAGAACUAGUGGAUCCCCCGGCGCCCGGCGGCUCGAGCCCGGGUAAGUGUAUAUAGUCUGCAUGCCGCCGGGCGCCAUGCCUGCAGGUCGACUCUAGAAAACAUG,4.12 log2 enrichment (interaction score)
